# Reference: publication PMC7862700, “An all-to-all approach to the identification of sequence-specific readers for epigenetic DNA modifications on cytosine”
# What was measured:
# Assay in all cases: DAPPL (digital affinity profiling via proximity ligation, sequencing); 10 mM Tris-HCl pH 7.5, 50 mM NaCl, 1 mM DTT, 4% glycerol, room temperature, 30 min; GST-TFs on glutathione beads, 16-mer random dsDNA library, 0.1% formaldehyde crosslink after washing; high values mean tight binding
# FEV = molecular target: T1, FEV (Homo sapiens, UniProt Q99581 1-238); conditions: protein: recombinant; tags: N-terminal GST; dsDNA, one strand shown
# T1 sequence: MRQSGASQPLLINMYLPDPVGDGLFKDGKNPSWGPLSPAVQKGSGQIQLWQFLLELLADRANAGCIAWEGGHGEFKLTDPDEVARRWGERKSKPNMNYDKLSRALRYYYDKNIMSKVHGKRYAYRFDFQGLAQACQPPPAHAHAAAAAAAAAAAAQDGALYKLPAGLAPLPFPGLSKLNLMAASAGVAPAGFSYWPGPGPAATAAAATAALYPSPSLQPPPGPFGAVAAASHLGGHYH
# Method in brief: (§1)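 Human transcription factors were made in yeast as GST fusions, captured on glutathione beads and barcoded with DNA. With a tag-only sample included, the pool was incubated with 200 nmole of a random double-stranded 16-mer DNA library in Tris/NaCl/DTT/glycerol buffer at room temperature for 30 min, then crosslinked with 0.1% formaldehyde after washing, ligated by proximity, amplified and sequenced. For binding signal, each hexamer's read frequency for a factor is divided by its frequency for the tag-only sample.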
# ETV5 = ETV5 (Homo sapiens, UniProt P41161 1-510); conditions: protein: recombinant; tags: N-terminal GST; dsDNA, one strand shown
# Method in brief: as §1
# HSF1 = HSF1 (Homo sapiens, UniProt Q00613 1-529); conditions: protein: recombinant; tags: N-terminal GST; chain copies: 3; dsDNA, one strand shown
# Method in brief: as §1
# SPIC = molecular target: T2, SPIC (Homo sapiens, UniProt Q8N5J4 1-248); conditions: protein: recombinant; tags: N-terminal GST; dsDNA, one strand shown
# T2 sequence: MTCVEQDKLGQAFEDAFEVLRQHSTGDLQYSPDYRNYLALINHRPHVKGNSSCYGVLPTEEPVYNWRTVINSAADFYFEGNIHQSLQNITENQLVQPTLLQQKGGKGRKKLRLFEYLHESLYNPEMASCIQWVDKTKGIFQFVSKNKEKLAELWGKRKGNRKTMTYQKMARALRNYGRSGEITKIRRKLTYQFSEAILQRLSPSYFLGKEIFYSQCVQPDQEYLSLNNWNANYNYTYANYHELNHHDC
# Method in brief: as §1
# ELF4 = ELF4 (Homo sapiens, UniProt Q99607 1-663); conditions: protein: recombinant; tags: N-terminal GST; dsDNA, one strand shown
# Method in brief: as §1
# ELK4 = molecular target: T3, ELK4 (Homo sapiens, UniProt P28324-2 1-405); conditions: protein: recombinant; tags: N-terminal GST; dsDNA, one strand shown
# T3 sequence: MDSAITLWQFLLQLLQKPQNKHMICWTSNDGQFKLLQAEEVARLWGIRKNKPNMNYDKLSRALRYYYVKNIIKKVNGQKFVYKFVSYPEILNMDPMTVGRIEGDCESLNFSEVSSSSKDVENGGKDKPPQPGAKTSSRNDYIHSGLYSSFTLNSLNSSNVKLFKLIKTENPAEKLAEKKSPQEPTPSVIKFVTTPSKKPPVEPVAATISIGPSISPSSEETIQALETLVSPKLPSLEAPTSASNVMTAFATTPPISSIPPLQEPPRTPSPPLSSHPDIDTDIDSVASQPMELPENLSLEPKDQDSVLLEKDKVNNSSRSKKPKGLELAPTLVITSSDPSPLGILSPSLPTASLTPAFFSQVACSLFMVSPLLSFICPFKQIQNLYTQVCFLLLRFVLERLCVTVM
# Method in brief: as §1
# ETV2 = molecular target: T4, ETV2 (Homo sapiens, UniProt O00321 1-342); conditions: protein: recombinant; tags: N-terminal GST; dsDNA, one strand shown
# T4 sequence: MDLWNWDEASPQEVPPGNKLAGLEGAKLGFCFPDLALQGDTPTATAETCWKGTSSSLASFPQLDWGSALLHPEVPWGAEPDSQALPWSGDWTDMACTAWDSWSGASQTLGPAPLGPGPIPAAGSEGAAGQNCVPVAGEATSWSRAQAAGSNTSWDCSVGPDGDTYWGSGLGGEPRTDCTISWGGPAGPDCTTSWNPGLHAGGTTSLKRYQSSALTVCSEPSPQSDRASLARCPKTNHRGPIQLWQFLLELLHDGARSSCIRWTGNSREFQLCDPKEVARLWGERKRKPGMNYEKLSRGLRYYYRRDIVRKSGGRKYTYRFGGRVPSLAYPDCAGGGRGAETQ
# Method in brief: as §1
# ELF3 = molecular target: T5, ELF3 (Homo sapiens, UniProt P78545 1-371); conditions: protein: recombinant; tags: N-terminal GST; dsDNA, one strand shown
# T5 sequence: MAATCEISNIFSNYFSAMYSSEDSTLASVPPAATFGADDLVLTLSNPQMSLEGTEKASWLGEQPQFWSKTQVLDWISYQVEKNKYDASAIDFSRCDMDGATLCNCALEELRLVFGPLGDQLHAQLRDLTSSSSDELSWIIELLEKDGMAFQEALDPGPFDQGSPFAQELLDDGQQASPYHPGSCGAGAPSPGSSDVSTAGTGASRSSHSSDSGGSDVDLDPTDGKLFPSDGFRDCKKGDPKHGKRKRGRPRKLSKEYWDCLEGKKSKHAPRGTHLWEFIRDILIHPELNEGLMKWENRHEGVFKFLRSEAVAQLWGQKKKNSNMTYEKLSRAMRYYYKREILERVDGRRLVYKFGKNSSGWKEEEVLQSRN
# Method in brief: as §1
# CRX = CRX (Homo sapiens, UniProt O43186 1-299); conditions: protein: recombinant; tags: N-terminal GST; dsDNA, one strand shown
# Method in brief: as §1
# ETV1 = ETV1 (Homo sapiens, UniProt P50549 1-477); conditions: protein: recombinant; tags: N-terminal GST; dsDNA, one strand shown
# Method in brief: as §1
# ERF = molecular target: T6, ERF (Homo sapiens, UniProt P50548 1-548); conditions: protein: recombinant; tags: N-terminal GST; dsDNA, one strand shown
# T6 sequence: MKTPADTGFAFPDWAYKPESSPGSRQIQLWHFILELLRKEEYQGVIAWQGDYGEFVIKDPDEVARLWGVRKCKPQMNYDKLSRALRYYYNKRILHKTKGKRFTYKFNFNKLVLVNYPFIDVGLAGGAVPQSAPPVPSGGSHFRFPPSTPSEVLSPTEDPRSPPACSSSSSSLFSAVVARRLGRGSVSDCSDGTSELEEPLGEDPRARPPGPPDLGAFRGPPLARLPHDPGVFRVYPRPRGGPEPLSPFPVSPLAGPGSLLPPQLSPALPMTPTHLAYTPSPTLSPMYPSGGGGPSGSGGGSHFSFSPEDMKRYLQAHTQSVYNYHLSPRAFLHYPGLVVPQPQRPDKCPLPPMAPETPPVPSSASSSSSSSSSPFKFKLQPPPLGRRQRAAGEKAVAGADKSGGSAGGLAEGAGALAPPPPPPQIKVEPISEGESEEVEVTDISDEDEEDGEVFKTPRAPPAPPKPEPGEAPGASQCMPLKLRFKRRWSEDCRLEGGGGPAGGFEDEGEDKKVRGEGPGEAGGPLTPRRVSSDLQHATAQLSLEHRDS
# Method in brief: as §1
# ETV3L = molecular target: T7, ETV3L (Homo sapiens, UniProt Q6ZN32 1-361); conditions: protein: recombinant; tags: N-terminal GST; dsDNA, one strand shown
# T7 sequence: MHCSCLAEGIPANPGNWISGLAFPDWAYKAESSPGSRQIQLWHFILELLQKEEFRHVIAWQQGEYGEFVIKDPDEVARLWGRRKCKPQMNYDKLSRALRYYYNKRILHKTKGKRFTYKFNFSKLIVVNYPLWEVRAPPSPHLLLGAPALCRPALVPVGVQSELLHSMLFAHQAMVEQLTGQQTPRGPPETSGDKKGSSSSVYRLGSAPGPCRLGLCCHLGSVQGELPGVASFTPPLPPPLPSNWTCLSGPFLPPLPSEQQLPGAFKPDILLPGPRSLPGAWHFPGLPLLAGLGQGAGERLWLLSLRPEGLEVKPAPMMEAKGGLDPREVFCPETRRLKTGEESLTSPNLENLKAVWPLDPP
# Method in brief: as §1
# ETS2 = molecular target: T8, ETS2 (Homo sapiens, UniProt P15036 1-469); conditions: protein: recombinant; tags: N-terminal GST; dsDNA, one strand shown
# T8 sequence: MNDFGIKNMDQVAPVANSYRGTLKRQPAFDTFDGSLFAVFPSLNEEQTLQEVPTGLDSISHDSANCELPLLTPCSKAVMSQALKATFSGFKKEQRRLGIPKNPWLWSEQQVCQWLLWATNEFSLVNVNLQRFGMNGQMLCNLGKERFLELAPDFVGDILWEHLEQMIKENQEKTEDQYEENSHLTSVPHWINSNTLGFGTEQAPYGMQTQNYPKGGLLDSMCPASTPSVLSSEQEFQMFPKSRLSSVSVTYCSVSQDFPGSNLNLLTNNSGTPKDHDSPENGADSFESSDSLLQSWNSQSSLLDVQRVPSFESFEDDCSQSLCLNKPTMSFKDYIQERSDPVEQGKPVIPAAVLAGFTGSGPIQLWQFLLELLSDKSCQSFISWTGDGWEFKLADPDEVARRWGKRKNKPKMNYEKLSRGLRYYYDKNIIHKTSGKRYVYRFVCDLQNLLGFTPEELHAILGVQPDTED
# Method in brief: as §1
# SPDEF = molecular target: T9, SPDEF (Homo sapiens, UniProt O95238 1-335); conditions: protein: recombinant; tags: N-terminal GST; dsDNA, one strand shown
# T9 sequence: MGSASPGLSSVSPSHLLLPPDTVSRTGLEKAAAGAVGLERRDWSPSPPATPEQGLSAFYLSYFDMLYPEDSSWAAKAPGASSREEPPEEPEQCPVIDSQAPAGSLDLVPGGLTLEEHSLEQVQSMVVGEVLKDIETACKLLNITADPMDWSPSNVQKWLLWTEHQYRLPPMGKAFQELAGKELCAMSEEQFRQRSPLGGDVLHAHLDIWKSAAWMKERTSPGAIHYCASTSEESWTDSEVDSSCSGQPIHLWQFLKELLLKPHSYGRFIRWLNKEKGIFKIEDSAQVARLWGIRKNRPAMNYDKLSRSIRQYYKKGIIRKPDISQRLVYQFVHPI
# Method in brief: as §1
# ETV7 = molecular target: T10, ETV7 (Homo sapiens, UniProt Q9Y603 1-341); conditions: protein: recombinant; tags: N-terminal GST; dsDNA, one strand shown
# T10 sequence: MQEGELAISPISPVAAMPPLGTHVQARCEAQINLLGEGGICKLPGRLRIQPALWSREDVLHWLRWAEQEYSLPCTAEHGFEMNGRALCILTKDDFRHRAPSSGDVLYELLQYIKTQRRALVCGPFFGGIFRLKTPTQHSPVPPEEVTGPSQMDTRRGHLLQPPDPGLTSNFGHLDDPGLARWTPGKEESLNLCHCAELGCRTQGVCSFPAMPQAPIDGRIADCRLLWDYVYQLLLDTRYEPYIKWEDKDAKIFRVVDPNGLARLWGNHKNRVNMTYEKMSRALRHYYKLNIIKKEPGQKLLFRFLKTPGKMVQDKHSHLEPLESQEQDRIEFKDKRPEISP
# Method in brief: as §1
# ELF5 = molecular target: T11, ELF5 (Homo sapiens, UniProt Q9UKW6-2 1-255); conditions: protein: recombinant; tags: N-terminal GST; dsDNA, one strand shown
# T11 sequence: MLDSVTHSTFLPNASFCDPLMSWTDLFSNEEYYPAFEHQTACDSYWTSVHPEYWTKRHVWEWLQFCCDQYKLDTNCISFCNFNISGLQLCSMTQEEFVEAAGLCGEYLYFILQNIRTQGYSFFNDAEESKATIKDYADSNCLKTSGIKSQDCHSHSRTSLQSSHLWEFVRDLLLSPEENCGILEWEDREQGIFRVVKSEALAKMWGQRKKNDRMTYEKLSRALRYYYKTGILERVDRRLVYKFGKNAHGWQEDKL
# Method in brief: as §1
# ETV3 = molecular target: T12, ETV3 (Homo sapiens, UniProt P41162-2 1-143); conditions: protein: recombinant; tags: N-terminal GST; dsDNA, one strand shown
# T12 sequence: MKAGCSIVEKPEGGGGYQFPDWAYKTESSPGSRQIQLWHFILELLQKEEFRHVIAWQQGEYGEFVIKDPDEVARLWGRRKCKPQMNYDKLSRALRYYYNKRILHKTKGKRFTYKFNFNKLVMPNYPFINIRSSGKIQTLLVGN
# Method in brief: as §1
# ETV6 = ETV6 (Homo sapiens, UniProt P41212 1-452); conditions: protein: recombinant; tags: N-terminal GST; dsDNA, one strand shown
# Method in brief: as §1
# ELF4, sequence (Q99607 whole entry): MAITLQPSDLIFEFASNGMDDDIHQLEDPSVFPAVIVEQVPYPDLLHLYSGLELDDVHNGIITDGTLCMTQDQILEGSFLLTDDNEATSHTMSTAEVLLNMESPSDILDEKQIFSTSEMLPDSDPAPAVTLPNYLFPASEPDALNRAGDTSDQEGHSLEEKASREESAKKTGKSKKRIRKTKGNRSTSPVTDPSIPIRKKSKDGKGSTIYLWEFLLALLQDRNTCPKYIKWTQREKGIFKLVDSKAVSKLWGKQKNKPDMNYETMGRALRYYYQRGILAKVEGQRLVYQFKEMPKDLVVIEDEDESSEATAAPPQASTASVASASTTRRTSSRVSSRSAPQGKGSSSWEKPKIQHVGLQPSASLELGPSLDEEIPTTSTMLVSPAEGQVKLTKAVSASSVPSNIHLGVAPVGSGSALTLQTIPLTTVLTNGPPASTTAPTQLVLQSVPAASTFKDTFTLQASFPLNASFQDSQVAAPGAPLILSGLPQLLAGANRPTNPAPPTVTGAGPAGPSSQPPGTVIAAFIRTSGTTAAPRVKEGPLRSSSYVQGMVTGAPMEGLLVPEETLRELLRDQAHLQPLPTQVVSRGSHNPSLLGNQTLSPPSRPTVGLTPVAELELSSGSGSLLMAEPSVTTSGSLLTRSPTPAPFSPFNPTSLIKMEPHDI
# HSF1, sequence (Q00613 whole entry): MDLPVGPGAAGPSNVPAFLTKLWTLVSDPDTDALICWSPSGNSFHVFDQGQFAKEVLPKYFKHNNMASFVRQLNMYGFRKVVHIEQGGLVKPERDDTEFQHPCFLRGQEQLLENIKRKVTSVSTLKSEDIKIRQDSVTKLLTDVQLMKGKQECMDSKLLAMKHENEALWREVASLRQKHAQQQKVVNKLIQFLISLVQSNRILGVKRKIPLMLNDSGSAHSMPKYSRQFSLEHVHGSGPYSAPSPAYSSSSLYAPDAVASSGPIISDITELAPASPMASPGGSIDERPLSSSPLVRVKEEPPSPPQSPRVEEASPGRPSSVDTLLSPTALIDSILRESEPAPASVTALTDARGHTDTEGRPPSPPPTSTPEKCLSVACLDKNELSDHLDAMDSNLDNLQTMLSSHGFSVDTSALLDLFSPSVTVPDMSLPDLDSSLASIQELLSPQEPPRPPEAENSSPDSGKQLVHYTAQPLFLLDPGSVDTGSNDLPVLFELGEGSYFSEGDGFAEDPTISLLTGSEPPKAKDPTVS
# ETV6, sequence (P41212 whole entry): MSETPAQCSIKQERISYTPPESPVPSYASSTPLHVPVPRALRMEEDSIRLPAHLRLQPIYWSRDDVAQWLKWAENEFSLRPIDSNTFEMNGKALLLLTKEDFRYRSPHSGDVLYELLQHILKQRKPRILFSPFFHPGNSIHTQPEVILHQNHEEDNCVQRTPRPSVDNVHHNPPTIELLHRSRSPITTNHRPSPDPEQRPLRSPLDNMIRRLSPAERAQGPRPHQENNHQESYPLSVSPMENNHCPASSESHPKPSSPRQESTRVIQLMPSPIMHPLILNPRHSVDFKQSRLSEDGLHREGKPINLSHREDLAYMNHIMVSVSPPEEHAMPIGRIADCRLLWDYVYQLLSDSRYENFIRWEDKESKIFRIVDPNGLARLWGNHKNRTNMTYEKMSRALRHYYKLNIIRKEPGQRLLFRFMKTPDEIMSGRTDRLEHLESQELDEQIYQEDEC
# ETV1, sequence (P50549 whole entry): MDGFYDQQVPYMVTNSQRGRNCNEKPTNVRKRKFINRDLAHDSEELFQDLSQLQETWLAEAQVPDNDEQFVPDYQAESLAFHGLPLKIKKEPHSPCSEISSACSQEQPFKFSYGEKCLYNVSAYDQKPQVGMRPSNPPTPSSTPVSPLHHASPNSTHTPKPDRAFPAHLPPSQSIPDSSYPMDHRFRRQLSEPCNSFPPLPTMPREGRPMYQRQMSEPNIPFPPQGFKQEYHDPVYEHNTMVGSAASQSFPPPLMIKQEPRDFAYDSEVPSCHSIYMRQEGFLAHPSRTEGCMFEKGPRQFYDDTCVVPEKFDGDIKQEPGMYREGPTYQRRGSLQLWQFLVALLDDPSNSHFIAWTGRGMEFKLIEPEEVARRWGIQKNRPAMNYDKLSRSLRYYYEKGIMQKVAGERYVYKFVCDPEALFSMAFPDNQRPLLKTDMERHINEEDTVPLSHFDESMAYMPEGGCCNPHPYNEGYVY
# CRX, sequence (O43186 whole entry): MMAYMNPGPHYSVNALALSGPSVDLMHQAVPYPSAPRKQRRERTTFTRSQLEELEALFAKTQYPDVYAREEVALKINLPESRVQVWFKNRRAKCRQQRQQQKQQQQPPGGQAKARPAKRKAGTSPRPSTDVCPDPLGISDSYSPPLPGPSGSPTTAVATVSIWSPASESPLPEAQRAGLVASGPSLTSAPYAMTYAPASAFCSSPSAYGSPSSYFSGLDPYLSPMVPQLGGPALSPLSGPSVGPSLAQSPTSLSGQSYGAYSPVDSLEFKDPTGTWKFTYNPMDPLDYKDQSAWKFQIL
# ETV5, sequence (P41161 whole entry): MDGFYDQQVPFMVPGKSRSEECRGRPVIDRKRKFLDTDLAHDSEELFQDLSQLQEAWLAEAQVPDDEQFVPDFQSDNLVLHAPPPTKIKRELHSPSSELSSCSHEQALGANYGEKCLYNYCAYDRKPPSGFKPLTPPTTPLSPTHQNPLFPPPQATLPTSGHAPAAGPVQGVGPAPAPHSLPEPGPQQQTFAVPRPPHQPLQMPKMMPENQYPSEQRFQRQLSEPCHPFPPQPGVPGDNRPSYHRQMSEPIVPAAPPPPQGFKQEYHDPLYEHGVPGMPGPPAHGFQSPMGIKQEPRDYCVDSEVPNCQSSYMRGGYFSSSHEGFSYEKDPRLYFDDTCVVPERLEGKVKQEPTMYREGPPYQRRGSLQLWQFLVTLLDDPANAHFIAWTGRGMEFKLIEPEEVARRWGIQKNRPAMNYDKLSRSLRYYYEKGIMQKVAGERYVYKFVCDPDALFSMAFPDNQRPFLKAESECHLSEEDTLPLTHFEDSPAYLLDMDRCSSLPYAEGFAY
sequence,measurement,setting,value
AAACCA,binding signal,FEV,"1.22 fold enrichment (6-mer frequency, TF over GST control)"
same,binding signal,ETV5,"1.15 fold enrichment (6-mer frequency, TF over GST control)"
same,binding signal,HSF1,"1.09 fold enrichment (6-mer frequency, TF over GST control)"
same,binding signal,SPIC,"1.16 fold enrichment (6-mer frequency, TF over GST control)"
same,binding signal,ELF4,"1.2 fold enrichment (6-mer frequency, TF over GST control)"
same,binding signal,ELK4,"1.26 fold enrichment (6-mer frequency, TF over GST control)"
same,binding signal,ETV2,"1.14 fold enrichment (6-mer frequency, TF over GST control)"
same,binding signal,ELF3,"1.17 fold enrichment (6-mer frequency, TF over GST control)"
same,binding signal,CRX,"1.14 fold enrichment (6-mer frequency, TF over GST control)"
same,binding signal,ETV1,"1.09 fold enrichment (6-mer frequency, TF over GST control)"
same,binding signal,ERF,"1.16 fold enrichment (6-mer frequency, TF over GST control)"
same,binding signal,ETV3L,"1.18 fold enrichment (6-mer frequency, TF over GST control)"
same,binding signal,ETS2,"1.17 fold enrichment (6-mer frequency, TF over GST control)"
same,binding signal,SPDEF,"1.1 fold enrichment (6-mer frequency, TF over GST control)"
same,binding signal,ETV7,"1.2 fold enrichment (6-mer frequency, TF over GST control)"
same,binding signal,ELF5,"1.13 fold enrichment (6-mer frequency, TF over GST control)"
same,binding signal,ETV3,"1.15 fold enrichment (6-mer frequency, TF over GST control)"
same,binding signal,ETV6,"1.21 fold enrichment (6-mer frequency, TF over GST control)"
